# KB-V1 MDR tox = KB-V1 MDR subline cytotoxicity | AID 1347076 | hit rate 3.4% among 400,000 | KB-V1 MDR cells viability, CellTiter-Glo, 72 h | Potency, µM (doses to about 46.1 µM), most hits filed as cytotoxic; further: on the % scale 0 is the no-effect control and ±100 the full control effect; nearly all actives have a fitted effect of over 60% in size
#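 KB-V1 MDR subline cells in DMEM (phenol-red free, 10% FBS) exposed to compounds in qHTS concentration series for 72 h at 37 degrees C. Viability read by CellTiter-Glo luminescence; concentration-effect curves fitted after normalization and correction.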
# ELG1 repair inh = inhibitors of ELG1-dependent DNA repair in HEK293T cells. HEK293T ELG1-luciferase reporter, luminescence, 16 h; DNA damage induced by 5-fluorouridine. hit rate 2.3% among 330,000. Potency, µM (titrated, usually from 46.1 µM), for inactives: at the top dose activity change, negative = inhibition, hits mostly inhibitors; further: on the % scale 0 is the no-effect control and ±100 the full control effect; nearly all actives have a fitted effect of over 55% in size
#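 Reporter activity after DNA damage by 5-fluorouridine is monitored. Compound-treated cells incubate 16 hr at 37 °C, then ONE-Glo is added for 30 min before luminescence reading.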
# KB-3-1 tox = kills parental KB-3-1 adenocarcinoma cells; KB-3-1 viability, CellTiter-Glo ATP luminescence, 72 h; Potency, µM (highest dose often 46.1 µM), actives largely listed as cytotoxic; hit rate 1.4% among 400,000; AID 1347075; further: on the % scale 0 is the no-effect control and ±100 the full control effect; nearly all actives have a fitted effect of over 60% in size
#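 Cytotoxicity measured as CellTiter-Glo luminescence after 72 h at 37 C. Compound titrations were pinned onto drug-naive KB-3-1 parental adenocarcinoma cells grown in DMEM with 10% FBS, and normalized data fitted to concentration-response curves.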
# SW480 rereplic = induces DNA re-replication in SW480 colon adenocarcinoma cells. SW480 DNA re-replication, Hoechst DNA content imaging, 48 h. Potency, µM (titrated, usually from 46.1 µM), for the others: at the highest dose re-replication activation, most hits filed as activators. hit rate 1.8% among 340,000; further: % of control where 0% means no effect; nearly all actives have a fitted effect of over 55% in size
#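 DNA re-replication was detected as more nuclei of elevated Hoechst intensity after 48 hr exposure to compound (23 nL pinned per well of 250 cells).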
# MCF10A rereplic = DNA re-replication induction in MCF 10a cells | MCF 10A DNA re-replication, Hoechst nuclear intensity, 48 h | Potency, µM (series often up to 46.1 µM), for inactives: at the highest dose activity, positive = re-replication, hits mostly activators | hit rate 2.9% among 350,000; further: % of control where 0% means no effect; nearly all actives have a fitted effect of over 50% in size
# * = called active by the depositor; i = inactive; ? = inconclusive; / = no result shown. Hits are enriched below; roughly 8.1% of the tested compounds scored in any of these assays. The call rests on the fitted dose curve; in most records, active means well fitted curve in the direction sought with a large enough effect; inconclusive means small, poorly fitted or top-dose-only effect, or another doubt; inactive means no such curve, though single readings can be large; an effect the other way counts as inactive or inconclusive. Potency means the concentration at half of the fitted maximal effect.
SMILES,KB-V1 MDR tox,ELG1 repair inh,KB-3-1 tox,SW480 rereplic,MCF10A rereplic
COc1ccc(Nc2ncnc3scc(-c4ccc(OC)cc4)c23)cc1,3.26µM*,11.6µM*,4.11µM*,14.6µM*,5.17µM*
CCc1c(O)nc(SCC(=O)Nc2ccccc2)n(-c2ccccc2)c1=O,i,1.1%,i,20.6µM*,3.66µM*
Cn1c(SCC(=O)N2CCN(c3ccccc3)CC2)nnc1-c1cc2ccccc2o1,i,13µM*,23.1µM*,-1.5%,0.8%
Cc1cnn(CCC(=O)NNC(=S)Nc2ccc(F)cc2)c1,i,?,i,-1.8%,19.6%
Cc1[nH]nc(-c2cccnc2)c1N=NN(C)C,16.4µM*,/,?,2.59µM*,1.64µM*
Cc1cc(O)c(Sc2ncn[nH]2)cc1NS(=O)(=O)c1ccc(Cl)cc1,i,-3.1%,?,1.4%,6.1%
CCCn1c(=N)c(S(=O)(=O)c2ccccc2)cc2c(=O)n3ccccc3nc21,i,-12.9%,i,1.2%,18.4µM*
O=C(Nc1ccc(F)c(F)c1)c1cnc(-c2ccccc2)nc1-c1ccccc1,i,-17.9%,i,1.8%,13µM*
CC(=O)O[C@H]1C(=O)[C@@]2(C)C([C@H](OC(=O)c3ccccc3)[C@]3(O)C[C@H](OC(=O)[C@H](O)[C@@H](NC(=O)c4ccccc4)c4ccccc4)C(C)=C1C3(C)C)[C@]1(OC(C)=O)CO[C@@H]1C[C@H]2O (stereo not given in full),?,-24.6%,0.058µM*,2.06µM*,?
O=C(Oc1ccccc1C(=O)Nc1ccccc1)c1ccccc1Br,16.4µM*,?,11.6µM*,14.6µM*,5.17µM*
COC(=O)c1cc2sc(C)cc2n1CC(=O)Nc1cccc(SC)c1,i,/,i,/,/
Cc1ccc(Nc2nc(N3CCN(C)CC3)nc(N)c2[N+](=O)[O-])cc1C,/,8.2µM*,/,/,/
Cc1ccc2c(c1)-c1c(c(C(=O)N3CCN(c4cc(Cl)ccc4C)CC3)nn1C)CS2,i,/,i,/,/
CC1C/C(=C/c2ccco2)C(=O)/C(=C/c2ccco2)C1 (stereo not given),/,-19.2%,/,?,?
CCc1ccc(C(=O)c2cn(CC(=O)Nc3cc(OC)ccc3OC)c3nc(C)ccc3c2=O)cc1,i,/,i,/,/
O=c1c2ccc(Cl)cc2[nH]c(=S)n1Cc1cccnc1,18.4µM*,-1.7%,i,-4.3%,24.1%
c1cc(SC2CCCCC2)cc(-c2nc3cnccn3c2NC2CCCCC2)c1,?,?,?,3.26µM*,5.8µM*
CCOC(=O)C1CCCN(C(=O)c2ccc3nc(-c4cccc(OC)c4)oc3c2)C1 (stereo not given),i,?,5.8µM*,16.4µM*,?
COc1ccccc1NC(=O)Nc1ccc2c(c1)CCC2,i,?,i,-4.1%,1.9%
CCCOc1ccc(OCC(=O)c2[nH]c(C)c(C(C)=O)c2C)cc1,2.91µM*,0.9%,?,16.7%,46.8%
COc1ccc2cc3cc(C(=O)NC(C)C)oc3nc2c1,2.31µM*,?,i,-3.1%,6.1%
O=C(CCc1nnc2ccc(N3CCC4(CC3)OCCO4)nn12)Nc1ccc(F)cc1,i,6.8%,i,-2.8%,-1.1%
Cc1nc2ccccc2c(=O)n1/N=C/c1c(O)ccc2oc3c(c12)CCCC3,18.4µM*,?,?,17.2%,1.2%
O=C(O)CN1CCNCCN(CC(=O)O)CCNCC1,?,/,?,2.91µM*,-9.2%
O=c1cc(O)c2c(=O)n(C3CCCCC3)c3ccccc3c2o1,4.11µM*,0.2%,?,-0.3%,?
SMILES,KB-V1 MDR tox,ELG1 repair inh,KB-3-1 tox,SW480 rereplic,MCF10A rereplic
O=S1(=O)CCC(NC(=S)Nc2ccc3ccccc3c2)C1 (stereo not given),i,?,i,-9.9%,-0.8%
CC12CCC(C)(c3nc4ccccc4nc31)C2(C)C,i,0.3%,i,-5.4%,4.0%
CC(C)(C)c1cc(-c2ccccc2)no1,i,?,i,-6.6%,-5.8%
Cc1cccc(OCC(=O)Nc2ccc(N3CCCC3)cc2)c1C,i,-4.7%,i,-2.0%,-24.5%
CCOc1cc(S(=O)(=O)N2CCC(Cc3ccccc3)CC2)c(OCC)cc1-n1cnnn1,i,?,i,-0.5%,-1.8%
CCN(C1CCCCC1)S(=O)(=O)c1ccc(S(=O)(=O)NCc2ccncc2)cc1,7.31µM*,?,i,0.2%,-1.0%
Nc1nc(N)c2sc3nc4c(cc3c2n1)CCC4,20.6µM*,?,i,-0.2%,0.4%
COc1ccc(NC(=O)Cn2nnc(-c3ccccc3NS(=O)(=O)c3ccc(OC)cc3)n2)cc1,?,?,?,14.4%,?
Cc1cc(/C=N/NC(=O)C(O)(c2ccccc2)c2ccccc2)c(C)n1-c1ccccc1,?,9.3%,i,-29.1%,-8.8%
O=S(=O)(NCc1ccccc1)c1ccc(S(=O)(=O)N(Cc2ccccn2)C2CCCC2)cc1,i,20.6µM*,i,8.9%,?
O=S(=O)(NCc1ccccc1)c1ccccc1NCCc1ccccc1,i,10.7%,i,-60.5%,7.7%
CCC(C)c1ccc(NC(=O)C2CC3CCC2C3)cc1 (stereo not given),i,/,i,?,7.31µM*
COc1ccc(CNCc2c(C(=O)O)c(C)n(Cc3ccc(Cl)cc3)c2C)c(OC)c1,i,/,i,/,/
O=C(Nc1ccccc1O)C(c1ccccc1)c1ccccc1,i,4.61µM*,i,?,?
Cc1ccccc1N1CCN(C2=NC(=O)/C(=C\c3cccs3)S2)CC1,i,?,?,?,6.51µM*
FC(F)(F)c1nc2ccccc2n2c(-c3c(Cl)cccc3Cl)nnc12,i,4.4%,?,3.4%,17.1%
O=c1nc2n(c3ncccc13)CCCCC2,i,-3.2%,i,4.9%,2.0%
Cn1c(=O)c2c(nc(NCc3ccco3)n2CC(O)COc2ccccc2)n(C)c1=O (stereo not given),2.59µM*,?,?,-7.7%,1.8%
CC(C)(C)c1ccc2c(S(=O)(=O)O)c(C(C)(C)C)ccc2c1,/,/,/,1.9%,0.3%
COc1cccc(/C=N/NC(=O)N/N=C/c2cccc(OC)c2O)c1O,i,?,i,?,14.5%
Cc1ccc(OCC(=O)Nc2ccc3c(c2)C(=O)N(CCC(=O)O)C3=O)cc1,/,12.6%,/,-6.8%,-0.4%
COc1cc(NC(=O)c2cc3cccc(OC)c3o2)cc(C(=O)Nc2cccc(C(F)(F)F)c2)c1,?,11.6µM*,?,2.7%,7.2%
CC(=O)c1cc(Cl)ccc1OCc1cccc(S(=O)(=O)N2CCOCC2)c1,18.4µM*,?,i,-13.5%,12.9%
O=C(Nc1ccn(Cc2ccccc2F)n1)c1ccc(COc2cc(Cl)ccc2Cl)o1,4.11µM*,?,i,18.2%,?
O=C(NCCc1nc2ccccc2n1Cc1ccc(F)cc1)c1ccco1,?,/,i,/,/
N=C1S/C(=C\c2cccc3ccccc23)C(=O)N1c1ccc(F)cc1,7.31µM*,-22.2%,7.31µM*,18.4µM*,?
O=C(c1cn(-c2ccccc2)nc1-c1ccccc1)N1CCOCC1,i,12.5%,i,0.2%,-3.1%
